Assay outcomes deposited in PubChem by several laboratories.
Rows were chosen to be rich in hits. Some 4.8% of all compounds tested hit in one or more screens of this group.
PfHsp90 set2: growth inhibition of PfHsp90-expressing yeast, primary screen, antimalarial PfHsp90 inhibitor project, S. cerevisiae, BacTiter-Glo luminescence, single point, set 2. BacTiter-Glo ATP, 48 h; yeast lacking PDR1 and PDR3 efflux regulators. inhibition, % at 9.4 µM. 310,000 compounds, 0.32% hits. AID 504621, 2011;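 active means every replicate shows inhibition above about 80%, whatever the replicate mean, limit read from the data; inconclusive means mean inhibition reaches the set limit but some replicate falls short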
NALP1 yeast inh: NALP1 inflammasome inhibitors in reconstituted yeast, colorimetric, S. cerevisiae, triplicate retest; inhibition, % at 10 µM; S. cerevisiae NALP1/ASC/caspase-1 growth, X-gal OD620, 72 h; AID 2071, 2009; 280,000 compounds, 0.61% hits; in the data active means inhibition mostly above about 24%, no sharp cut-off; inactive means mostly below about 32%
tim23-1 inh: growth inhibitors of tim23-1 mutant yeast, primary screen, luminescence, uHTS; AID 463212, 2010; inhibition, % at 20 µM; S. cerevisiae tim23-1 growth, BacTiter-Glo luminescence, 24 h; 330,000 compounds, 1.3% hits;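 active means growth inhibition of the mutant yeast at or above 50%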;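 further: temperature-sensitive mutant grown at 25 °C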
TIM10 inh: growth inhibitors of isogenic TIM10 control yeast, primary screen, counter-screen for tim10-1 yeast inhibitor project, luminescence, uHTS; S. cerevisiae TIM10 strain growth, BacTiter-Glo luminescence, 24 h; inhibition, % at 10 µM; 330,000 compounds, 1.4% hits;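 active means inhibition of 40% or more at the single tested concentration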;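 further: wild-type TIM10 isogenic control strain grown at permissive 25 °C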
SKKanGAS inh: S. pyogenes SKKanGAS growth inhibitors in kanamycin, primary screen, streptokinase expression inhibitor project, SKKanGAS strain, BacTiter-Glo luminescence; 6 h; inhibition, % at 7.5 µM; AID 1662, 2009; 300,000 compounds, 1.3% hits;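 active means mean replicate score, as percent of positive control median, at least 50; inconclusive means mean below 50 but one replicate at or above 50; inactive means mean and every replicate below 50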;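 further: strain carries kanamycin resistance gene driven by streptokinase promoter and grows in 40 µg/ml kanamycin; loss of luminescence reflects streptokinase promoter inhibition or plain growth inhibition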
tim10-1 inh: growth inhibitors of tim10-1 mutant yeast, primary screen, luminescence, uHTS. inhibition, % at 20 µM. 330,000 compounds, 2.2% hits. S. cerevisiae tim10-1 ts strain growth, BacTiter-Glo, 24 h;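 active means inhibition of at least 40%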;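 further: mutant grown at 25 °C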
tim10-1 confirm: growth inhibitors of tim10-1 mutant yeast, confirmation, single concentration, luminescence, S. cerevisiae; S. cerevisiae tim10-1 ts strain growth, BacTiter-Glo, 24 h; inhibition, % at 20 µM; 7,400 compounds, 56% hits; shares compounds with tim10-1 inh;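 active means inhibition of yeast growth at or above a set limit in either of two repeat tests at 20 µM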;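 further: tim10-1 mutant grown at permissive 25 °C to find synthetic lethal compounds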
TIM10 conf: growth inhibitors of wild-type TIM10 yeast, confirmation, counter-screen for tim10-1 synthetic lethality project, single concentration, luminescence, S. cerevisiae. shares compounds with TIM10 inh. S. cerevisiae tim10 strain growth, BacTiter-Glo luminescence, 24 h. inhibition, % at 10 µM. 4,600 compounds, 63% hits;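 active means inhibition of yeast growth at or above a set limit in either of two replicates at 10 µM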; further: this counterscreen used the strain with wild-type TIM10
tim23-1 confirm: tim23-1 mutant yeast growth inhibitors, confirmation, luminescence, single concentration | shares compounds with tim23-1 inh | AID 463218, 2010 | 4,400 compounds, 83% hits | S. cerevisiae tim23-1 growth, BacTiter-Glo luminescence, 24 h | inhibition, % at 20 µM;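 active means inhibition above about 39% in either of two replicate wells at 20 µM, limit read from the data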;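 further: temperature-sensitive tim23-1 mutant grown at 25 °C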
Hits are given with their value; – = inactive; ? = inconclusive; · = no result shown.

SMILES | PfHsp90 set2 | NALP1 yeast inh | tim23-1 inh | TIM10 inh | SKKanGAS inh | tim10-1 inh | tim10-1 confirm | TIM10 conf | tim23-1 confirm
O=C(NCc1ccco1)c1ccccc1Nc1ccc(F)cc1 | – | – | – | 44.2 | · | 52.4 | 47.0 | 36.3 | ·
COc1ccc(CC(=O)NCC2CCCN(Cc3ccc(F)cc3F)C2)cc1 (stereo unspecified) | – | – | – | – | – | – | · | · | ·
CCCC[n+]1c2ccccc2cc2ccccc21 | – | – | 65 | 74 | – | 71 | 70 | 69 | 64
Cc1cccc(/C(N)=N/OC(=O)c2ccc3c(c2)OCO3)c1 | – | – | 88 | 83 | – | 75 | 66 | – | 85
CN1C(=O)/C(=C\C(=O)c2cccs2)c2ccccc21 | – | – | 84 | 85 | – | 47 | 70 | 81 | –
N#C/C(=C\c1cc2ccccc2nc1N1CCOCC1)C(=O)Nc1ccc(N2CCOCC2)cc1 | – | – | – | – | – | – | · | · | ·
Cc1cc(N2C(=O)C(=O)/C(=C(/O)c3ccc(F)cc3)C2c2ccc(Cl)cc2)no1 (stereo unspecified) | – | – | – | – | – | – | · | · | ·
COc1ccc(C(=O)NC(=S)Nc2ccccc2N2CCOCC2)cc1[N+](=O)[O-] | – | – | – | – | – | – | · | · | ·
Cc1ccc(Cl)cc1N(CC(=O)N1CCCCCC1)S(C)(=O)=O | · | – | – | – | – | – | · | · | ·
CCOC(=O)c1cccc(NC(=O)C2CCCN(S(=O)(=O)c3c(C)nn(C)c3C)C2)c1 (stereo unspecified) | – | – | – | – | · | – | · | · | ·
COc1ccccc1C(=O)Nc1cccc2cccnc12 | – | – | 72 | – | – | 48 | 42 | · | 72
Cc1ccc(N2CC(C(=O)NCc3n[nH]c(=O)c4ccccc34)CC2=O)cc1C (stereo unspecified) | – | · | – | – | – | – | · | · | ·
Cc1cc(C(=O)N/N=C/c2sc(N3CCOCC3)nc2-c2ccccc2)c(C)o1 | – | – | – | – | – | – | · | · | ·
COc1cc(OC)cc(-c2nc3ccccc3c(=O)n2OC(=O)c2ccc(Br)cc2)c1 | – | – | 58.1 | 61.5 | – | 48.9 | 38.3 | 34.5 | 72.0
Cc1ccc(SCc2[nH]nc3c2C(c2ccco2)C(C#N)=C(N)O3)cc1 (stereo unspecified) | – | – | 68.2 | – | – | 70.8 | 55.0 | · | 50.5
CC(=O)Nc1ccc(S(=O)(=O)NCCC(=O)OCC(=O)c2ccccc2)cc1 | – | · | – | – | – | – | · | · | ·
CC(C)(C)c1cc(C(=O)CCN2CCOCC2)cc(C(C)(C)C)c1O | – | – | 73.7 | 76.3 | – | 77.5 | 76.1 | 79.8 | 56.5
COc1ccc2c(c1)CC/C2=N\OC(=O)c1ccccc1OC | – | – | 81 | 71 | – | 53 | 38 | 80 | 79
Cn1nnc(NC(=S)NC(=O)c2cccc3c(Cl)cccc23)n1 | – | – | 52 | – | – | 49 | – | · | 39
COc1ccc(C(=S)N2CCOCC2)cc1OC(=O)c1ccc([N+](=O)[O-])cc1[N+](=O)[O-] | – | – | 58.5 | 71.0 | – | 60.3 | 74.2 | 68.2 | 68.3
O=C(COC(=O)CCN1C(=O)/C(=C\C=C\c2ccccc2)SC1=S)Nc1ccc(Br)cc1 | – | – | 54 | 43 | – | 49 | 40 | 51 | 74
C=CCNC(=O)/C(C#N)=C\c1cc(Cl)c(OCC)c(OC)c1 | – | – | 82 | 67 | – | 79 | 79 | 73 | 84
C=CCn1c(Cc2ccccc2)n[nH]c1=S | – | – | – | – | – | – | · | · | ·
CCN(C[C@H]1N[C@@](C)(C(=O)OC)[C@H]2C(=O)N(Cc3ccccc3)C(=O)[C@@H]12)C(=O)c1ccc(F)cc1 | – | · | – | – | · | – | · | · | ·
O=C(OCc1ccccc1)c1ccccc1O | · | · | – | – | · | – | · | · | ·
SMILES | PfHsp90 set2 | NALP1 yeast inh | tim23-1 inh | TIM10 inh | SKKanGAS inh | tim10-1 inh | tim10-1 confirm | TIM10 conf | tim23-1 confirm
S=C(NCCN1CCOCC1)Nc1ccc(-c2nc3ccccc3[nH]2)cc1 | – | – | – | – | – | – | · | · | ·
CCC(=O)Nc1ccc(C(=O)NNC(=O)c2ccccc2)cc1 | – | – | – | – | – | – | · | · | ·
Cc1nnc(CN(C)C(=O)CC2C(=O)NCCN2Cc2ccccc2C)o1 (stereo unspecified) | – | – | – | – | – | – | · | · | ·
CC(C)Sc1nc2c(c(=O)n1-c1ccc(F)cc1)SCC2 | – | – | – | – | – | – | · | · | ·
Nc1c(C(=O)Nc2ccc3c(c2)OCCO3)nnn1Cc1cccc(Cl)c1 | · | · | – | – | – | – | · | · | ·
Cc1nc2c(ccc3nc(NC(=O)Cc4cccc5ccccc45)sc32)s1 | – | – | 60 | – | – | 55 | 37 | · | 64
CC(=O)NC(C)c1cc(Cl)c2ccccc2c1O (stereo unspecified) | – | · | – | – | · | – | · | · | ·
COc1ccc(OC)c(NC(=O)COC(=O)Cn2nnc(-c3ccccc3)n2)c1 | · | · | – | – | · | – | · | · | ·
CCOC(=O)c1c(C)oc2c(F)c(F)c(F)c(F)c2c1=O | · | – | 74 | – | – | 42 | – | · | 48
COc1ccc(C/C(N)=N/OC(=O)COc2ccccc2C)cc1 | – | – | 55 | – | – | 51 | 39 | · | 41
CC(C)=CCN1CCN(Cc2cccn2-c2ccccn2)CC1CCO (stereo unspecified) | – | – | – | – | – | – | · | · | ·
O=C1NCCc2c1[nH]c1ccccc21 | – | – | – | – | – | – | · | · | ·
Brc1ccc2nc(-c3ccncc3)c(NC3CCCC3)n2c1 | – | – | – | – | – | – | · | · | ·
CCOC(=O)c1c2c(n(C)c1C)C(=O)C(=O)c1ccc(Br)cc1-2 | · | · | 56.4 | 65.6 | 58.9 | 57.2 | – | 44.5 | 46.8
CC1CCN(c2ccccc2NC(=O)c2ccc(F)cc2)CC1 | – | – | – | – | – | – | · | · | ·
Cc1oc(-c2ccc(Cl)cc2)nc1CN1CCCC(C(=O)NC2CC2)C1 (stereo unspecified) | – | – | – | – | – | – | · | · | ·
CCOC(=O)C1=C(C)N=c2s/c(=C/c3ccc(OCC(=O)O)c(OC)c3)c(=O)n2C1c1ccc(Cl)cc1 (stereo unspecified) | – | · | 50 | – | 52 | 56 | 46 | · | 53
Cc1ccc(SCc2c(C(=O)N/N=C/c3ccncc3)nnn2-c2nonc2N)cc1 | – | – | – | – | – | – | · | · | ·
COc1cc(OC)cc(C(=O)NNC(=O)CN2C(=O)NC(C)(c3ccc(C)cc3)C2=O)c1 (stereo unspecified) | · | · | – | – | – | – | · | · | ·
Cc1cc(C)c2c(N)c(S(=O)c3ccc(C(C)(C)C)cc3)sc2n1 (stereo unspecified) | – | – | 60 | – | – | 63 | 44 | · | 62
O=c1oc2ccccc2nc1/C=C(O)/C=C/c1ccc(F)cc1 | – | – | 64 | 56 | – | 41 | 59 | 58 | –
